Read-outs that look alike come from different tables or passages of the source.
Key:
Conditions in all cases: n = 1
MEK2 = system: T1, MEK2
T1 construct: gene MAP2K2

MEK3 = system: T2, MEK3
T2 construct: gene MAP2K3

MEK4 = system: T3, MEK4
T3 construct: gene MAP2K4

MEK5 = system: T4, MEK5
T4 construct: gene MAP2K5

MEK6 = system: T5, MEK6
T5 construct: gene MAP2K6

MELK = system: MELK
MERTK = system: MERTK
MET = system: MET
MINK = system: T6, MINK
T6 construct: gene MINK1

MKK7 = system: MKK7
MKNK1 = system: MKNK1
MKNK2 = system: MKNK2
MLCK = system: T7, MLCK
T7 construct: gene MYLK3

MLK1 = system: T8, MLK1
T8 construct: gene MAP3K9

MLK2 = system: MLK2
MLK3 = system: MLK3
MRCKA = system: MRCKA
MRCKB = system: T9, MRCKB
T9 construct: gene CDC42BPB

MST1R = system: MST1R
MST1 = system: T10, MST1
T10 construct: gene STK4

[1] = concentration: 1 μM, replicates: in singlicate
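Further: KINOMEscan kinase panel screen.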

Structure (SMILES): Cc1ccc(C(=O)Nc2ccc(Nc3ccnc4cc(-c5ccccn5)ccc34)cc2O)cc1.Cl [GW440146]
- %Inh (MEK2; [1]): 0%
- %Inh (MEK3; [1]): 0%
- %Inh (MEK4; [1]): 19%
- %Inh (MEK5; [1]): 100%
- %Inh (MEK6; [1]): 0%
- %Inh (MELK; [1]): 0%
- %Inh (MERTK; [1]): 33%
- %Inh (MET; [1]): 0%
- %Inh (MINK; [1]): 36%
- %Inh (MKK7; [1]): 0%
- %Inh (MKNK1; [1]): 0%
- %Inh (MKNK2; [1]): 0%
- %Inh (MLCK; [1]): 0%
- %Inh (MLK1; [1]): 0%
- %Inh (MLK2; [1]): 0%
- %Inh (MLK3; [1]): 0%
- %Inh (MRCKA; [1]): 18%
- %Inh (MRCKB; [1]): 0%
- %Inh (MST1R; [1]): 52%
- %Inh (MST1; [1]): 10%

Structure (SMILES): Cc1cccc(-c2cc(Nc3ccncc3)c3ccccc3n2)n1 [GSK223675]
- %Inh (MEK2; [1]): 0%
- %Inh (MEK3; [1]): 0%
- %Inh (MEK4; [1]): 0%
- %Inh (MEK5; [1]): 0%
- %Inh (MEK6; [1]): 0%
- %Inh (MELK; [1]): 0%
- %Inh (MERTK; [1]): 4%
- %Inh (MET; [1]): 0%
- %Inh (MINK; [1]): 10%
- %Inh (MKK7; [1]): 5%
- %Inh (MKNK1; [1]): 11%
- %Inh (MKNK2; [1]): 4%
- %Inh (MLCK; [1]): 0%
- %Inh (MLK1; [1]): 0%
- %Inh (MLK2; [1]): 0%
- %Inh (MLK3; [1]): 0%
- %Inh (MRCKA; [1]): 0%
- %Inh (MRCKB; [1]): 0%
- %Inh (MST1R; [1]): 33%
- %Inh (MST1; [1]): 0%

Structure (SMILES): COc1cc2ncn(-c3cc(OCC4CCCO4)c(C(N)=O)s3)c2cc1OC (stereo not shown) [GSK204607]
- %Inh (MEK2; [1]): 9%
- %Inh (MEK3; [1]): 0%
- %Inh (MEK4; [1]): 5%
- %Inh (MEK5; [1]): 99.3%
- %Inh (MEK6; [1]): 0%
- %Inh (MELK; [1]): 0%
- %Inh (MERTK; [1]): 10%
- %Inh (MET; [1]): 0%
- %Inh (MINK; [1]): 27%
- %Inh (MKK7; [1]): 0%
- %Inh (MKNK1; [1]): 0%
- %Inh (MKNK2; [1]): 4%
- %Inh (MLCK; [1]): 0%
- %Inh (MLK1; [1]): 0%
- %Inh (MLK2; [1]): 0%
- %Inh (MLK3; [1]): 10%
- %Inh (MRCKA; [1]): 8%
- %Inh (MRCKB; [1]): 0%
- %Inh (MST1R; [1]): 16%
- %Inh (MST1; [1]): 0%

Structure (SMILES): COc1ccccc1-c1ccc2c(NC(=O)C3CC3)n[nH]c2n1 [SB-711239]
- %Inh (MEK2; [1]): 0%
- %Inh (MEK3; [1]): 16%
- %Inh (MEK4; [1]): 21%
- %Inh (MEK5; [1]): 0%
- %Inh (MEK6; [1]): 0%
- %Inh (MELK; [1]): 15%
- %Inh (MERTK; [1]): 2%
- %Inh (MET; [1]): 0%
- %Inh (MINK; [1]): 6%
- %Inh (MKK7; [1]): 7%
- %Inh (MKNK1; [1]): 0%
- %Inh (MKNK2; [1]): 0%
- %Inh (MLCK; [1]): 14%
- %Inh (MLK1; [1]): 8%
- %Inh (MLK2; [1]): 8%
- %Inh (MLK3; [1]): 8%
- %Inh (MRCKA; [1]): 0%
- %Inh (MRCKB; [1]): 0%
- %Inh (MST1R; [1]): 16%
- %Inh (MST1; [1]): 0%

Structure (SMILES): Clc1cc(Cl)cc(Nc2ccnc(Nc3cc(Cl)cc(Cl)c3)n2)c1 [GSK175726]
- %Inh (MEK2; [1]): 0%
- %Inh (MEK3; [1]): 0%
- %Inh (MEK4; [1]): 0%
- %Inh (MEK5; [1]): 49%
- %Inh (MEK6; [1]): 3%
- %Inh (MELK; [1]): 8%
- %Inh (MERTK; [1]): 0%
- %Inh (MET; [1]): 0%
- %Inh (MINK; [1]): 18%
- %Inh (MKK7; [1]): 13%
- %Inh (MKNK1; [1]): 5%
- %Inh (MKNK2; [1]): 0%
- %Inh (MLCK; [1]): 0%
- %Inh (MLK1; [1]): 0%
- %Inh (MLK2; [1]): 0%
- %Inh (MLK3; [1]): 10%
- %Inh (MRCKA; [1]): 9%
- %Inh (MRCKB; [1]): 6%
- %Inh (MST1R; [1]): 14%
- %Inh (MST1; [1]): 0%

Structure (SMILES): COc1ccc(Nc2nccc(NCCNC(=O)Nc3ccccc3F)n2)cc1 [GSK1379901]
- %Inh (MEK2; [1]): 8%
- %Inh (MEK3; [1]): 0%
- %Inh (MEK4; [1]): 11%
- %Inh (MEK5; [1]): 56%
- %Inh (MEK6; [1]): 0%
- %Inh (MELK; [1]): 0%
- %Inh (MERTK; [1]): 24%
- %Inh (MET; [1]): 0%
- %Inh (MINK; [1]): 11%
- %Inh (MKK7; [1]): 55%
- %Inh (MKNK1; [1]): 24%
- %Inh (MKNK2; [1]): 13%
- %Inh (MLCK; [1]): 0%
- %Inh (MLK1; [1]): 0%
- %Inh (MLK2; [1]): 0%
- %Inh (MLK3; [1]): 25%
- %Inh (MRCKA; [1]): 23%
- %Inh (MRCKB; [1]): 0%
- %Inh (MST1R; [1]): 16%
- %Inh (MST1; [1]): 0%

Structure (SMILES): COc1cc2ncnc(Nc3ccc4nc(-c5ccccc5)[nH]c4c3)c2cc1OC.Cl [GW282450]
- %Inh (MEK2; [1]): 0%
- %Inh (MEK3; [1]): 3%
- %Inh (MEK4; [1]): 21%
- %Inh (MEK5; [1]): 90%
- %Inh (MEK6; [1]): 0%
- %Inh (MELK; [1]): 7%
- %Inh (MERTK; [1]): 0%
- %Inh (MET; [1]): 0%
- %Inh (MINK; [1]): 1%
- %Inh (MKK7; [1]): 0%
- %Inh (MKNK1; [1]): 2%
- %Inh (MKNK2; [1]): 2%
- %Inh (MLCK; [1]): 0%
- %Inh (MLK1; [1]): 0%
- %Inh (MLK2; [1]): 0%
- %Inh (MLK3; [1]): 33%
- %Inh (MRCKA; [1]): 14%
- %Inh (MRCKB; [1]): 14%
- %Inh (MST1R; [1]): 26%
- %Inh (MST1; [1]): 0%

Structure (SMILES): Cc1ccc(NC(=O)Nc2cccc(C(F)(F)F)c2)cc1 [GSK955403]
- %Inh (MEK2; 1 µM): 3%
- %Inh (MEK3; 1 µM): 15%
- %Inh (MEK4; 1 µM): 0%
- %Inh (MEK5; 1 µM): 0%
- %Inh (MEK6; 1 µM): 26%
- %Inh (MELK; 1 µM): 15%
- %Inh (MERTK; 1 µM): 29%
- %Inh (MET; 1 µM): 0%
- %Inh (MINK; 1 µM): 0%
- %Inh (MKK7; 1 µM): 0%
- %Inh (MKNK1; 1 µM): 0%
- %Inh (MKNK2; 1 µM): 30%
- %Inh (MLCK; 1 µM): 0%
- %Inh (MLK1; 1 µM): 0%
- %Inh (MLK2; 1 µM): 13%
- %Inh (MLK3; 1 µM): 6%
- %Inh (MRCKA; 1 µM): 0%
- %Inh (MRCKB; 1 µM): 0%
- %Inh (MST1R; 1 µM): 0%
- %Inh (MST1; 1 µM): 0%

Structure (SMILES): O=C(O)COc1ncnc2cc(-c3ccc4[nH]ncc4c3)sc12
- %Inh (MEK2; [1]): 7%
- %Inh (MEK3; [1]): 17%
- %Inh (MEK4; [1]): 37%
- %Inh (MEK5; [1]): 38%
- %Inh (MEK6; [1]): 0%
- %Inh (MELK; [1]): 21%
- %Inh (MERTK; [1]): 0%
- %Inh (MET; [1]): 1%
- %Inh (MINK; [1]): 12%
- %Inh (MKK7; [1]): 0%
- %Inh (MKNK1; [1]): 8%
- %Inh (MKNK2; [1]): 13%
- %Inh (MLCK; [1]): 1%
- %Inh (MLK1; [1]): 10%
- %Inh (MLK2; [1]): 4%
- %Inh (MLK3; [1]): 0%
- %Inh (MRCKA; [1]): 0%
- %Inh (MRCKB; [1]): 0%
- %Inh (MST1R; [1]): 25%
- %Inh (MST1; [1]): 73%

Structure (SMILES): Cl.O=C(Nc1cccc(-c2nn3ncccc3c2-c2ccnc(Nc3cccnc3)n2)c1)c1c(F)cccc1F [GSK312879]
- %Inh (MEK2; [1]): 9%
- %Inh (MEK3; [1]): 10%
- %Inh (MEK4; [1]): 40%
- %Inh (MEK5; [1]): 88%
- %Inh (MEK6; [1]): 0%
- %Inh (MELK; [1]): 3%
- %Inh (MERTK; [1]): 12%
- %Inh (MET; [1]): 0%
- %Inh (MINK; [1]): 0%
- %Inh (MKK7; [1]): 20%
- %Inh (MKNK1; [1]): 0%
- %Inh (MKNK2; [1]): 30%
- %Inh (MLCK; [1]): 0%
- %Inh (MLK1; [1]): 0%
- %Inh (MLK2; [1]): 31%
- %Inh (MLK3; [1]): 1%
- %Inh (MRCKA; [1]): 1%
- %Inh (MRCKB; [1]): 8%
- %Inh (MST1R; [1]): 26%
- %Inh (MST1; [1]): 17%

Structure (SMILES): Cn1ccc2ncnc(Oc3ccc(Nc4nc5ccccc5[nH]4)cc3)c21
- %Inh (MEK2; [1]): 0%
- %Inh (MEK3; [1]): 0%
- %Inh (MEK4; [1]): 0%
- %Inh (MEK5; [1]): 11%
- %Inh (MEK6; [1]): 0%
- %Inh (MELK; [1]): 0%
- %Inh (MERTK; [1]): 8%
- %Inh (MET; [1]): 0%
- %Inh (MINK; [1]): 0%
- %Inh (MKK7; [1]): 0%
- %Inh (MKNK1; [1]): 0%
- %Inh (MKNK2; [1]): 0%
- %Inh (MLCK; [1]): 0%
- %Inh (MLK1; [1]): 0%
- %Inh (MLK2; [1]): 20%
- %Inh (MLK3; [1]): 0%
- %Inh (MRCKA; [1]): 0%
- %Inh (MRCKB; [1]): 0%
- %Inh (MST1R; [1]): 18%
- %Inh (MST1; [1]): 8%
